BRCA1 expr up – BRCA1 expression activation | MCF7-BRCA1-FFLuc reporter, luminescence, 48 h; response scale: scaled: vehicle 0%, 10 µM genistein 100% | Potency, µM (titrated, usually from 46.1 µM), for the others: top-dose activation, most hits filed as activators | 1.1% of 380,000 active; further: potency means the concentration at half of the fitted maximal effect; nearly all actives have a fitted effect of over 80% in size
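Luminescence from a BRCA1-driven firefly luciferase in MCF7 cells was read after 48 h compound exposure at 37 C. Data normalized against DMSO and a 10microM genistein activation control, then curve-fitted across the titration.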
mIDH1 inhibitor – blocks human mutant IDH1 R132H enzyme | O75874 | IDH1-R132H enzyme, NADPH consumption, diaphorase/resazurin fluorescence | Potency, µM (doses to about 76.6 µM), without a hit: at the top dose activity change, negative = inhibition, most hits filed as inhibitors | 0.093% of 390,000 active; further: potency means the concentration at half of the fitted maximal effect; on the % scale 0 is the no-effect control and ±100 the full control effect; nearly all actives have a fitted effect of over 65% in size
Target sequence (O75874 whole entry R132H, stated change not applied): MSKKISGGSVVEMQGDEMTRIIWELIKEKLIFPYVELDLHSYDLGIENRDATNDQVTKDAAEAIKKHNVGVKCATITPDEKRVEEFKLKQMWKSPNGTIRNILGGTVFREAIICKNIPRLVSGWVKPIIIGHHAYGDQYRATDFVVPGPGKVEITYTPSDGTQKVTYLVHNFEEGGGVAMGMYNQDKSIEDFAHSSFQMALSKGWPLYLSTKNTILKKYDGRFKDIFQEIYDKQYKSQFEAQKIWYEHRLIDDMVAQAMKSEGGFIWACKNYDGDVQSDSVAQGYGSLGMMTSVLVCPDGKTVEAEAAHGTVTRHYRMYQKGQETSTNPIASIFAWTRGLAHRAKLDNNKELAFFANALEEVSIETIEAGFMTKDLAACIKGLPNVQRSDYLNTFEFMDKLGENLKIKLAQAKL
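IDH1-R132H (0.5 ug/mL dispensed) in pH 7.5 Tris buffer was preincubated 30 min with compound, then given a substrate mix of 0.016 mM NADPH and 2 mM alpha-KG for 80 min at room temperature; remaining NADPH was read by diaphorase/resazurin fluorescence.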
TrxR1 substrate – rat thioredoxin reductase 1 substrate activity. O89049. purified TrxR1 substrate turnover, NADPH consumption readout. Potency, µM (doses to about 114 µM), for the others: top-dose activity change, negative = substrate turnover. 0.01% of 390,000 active. AID 588456; further: potency means the concentration at half of the fitted maximal effect; on the % scale 0 is the no-effect control and ±100 the full control effect; nearly all actives have a fitted effect of over 50% in size
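Rat TrxR1, dispensed at 90 nM, was prereduced with 400 uM NADPH (final) for 5 min at ~22 deg C, then incubated with compound 15 min before 400 uM selenite. A first-read NADPH fluorescence drop versus no-compound background flagged substrates.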
Giardia killer – kills Giardia lamblia | activity change, % at 7.66 µM, hits read low | Giardia lamblia trophozoite viability | 0.15% of 340,000 active; in the data active means activity change below about -80%; inconclusive means between about -30% and that limit;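 further: parasites exposed to compound for two days anaerobically before the ATP read; on the % scale 0 is the no-effect control and ±100 the full control effect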
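Viability, read as ATP luminescence: trophozoites at 100 cells/well, compound added, 48 hrs anaerobic at 37 deg C, then 15-30 min room-temperature development before reading.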
IL-2 act – activators of IL-2; IL-2 activation reporter assay, cell-based qHTS; stimulated with anti-CD3/CD4/CD28 beads; in transgenic mouse T cells; activation, % (series mostly up to about 46 µM); 0.065% of 360,000 active; AID 652025; in the data active means activation above about 50%; inconclusive means mostly about 30% to 49%; further: 0% is about no effect
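Readout: EGFP and DsRed signals by fluorescent plate cytometry. Unstimulated transgenic mouse T cells received compound 60 min before antibody-bead stimulation, then incubated 18 h at 37 degrees C.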
TrxR1 inh – blocks rat thioredoxin reductase 1; O89049; recombinant rTrxR1, NADPH fluorescence consumption, selenite substrate; Potency, µM (series often up to 114 µM), for inactives: top-dose activity change, negative = inhibition, most hits filed as inhibitors; 1% of 390,000 active; further: potency means the concentration at half of the fitted maximal effect; on the % scale 0 is the no-effect control and ±100 the full control effect; nearly all actives have a fitted effect of over 65% in size
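Rat TrxR1 (90 nM in the dispensed reagent) was pre-reduced with 400 uM NADPH for 5 min at room temperature, then incubated with compound for 15 min. After 400 uM selenite was added, NADPH fluorescence (Ex 340/Em 450 nm) was followed for 8 min.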
* hit, by the source's call; ? = inconclusive; . = not tested or not shown; ! = not confirmed by another sample; [ ] = remark or other dose. Rows were chosen to be rich in hits. Some 2.2% of all compounds tested hit in one or more screens of this group. Unless noted, the call rests on the fitted dose curve; in most records, active means well fitted curve in the direction sought with a large enough effect; inconclusive means small, poorly fitted or top-dose-only effect, or another doubt; inactive means no such curve, though single readings can be large; an effect the other way counts as inactive or inconclusive.

SMILES	BRCA1 expr up	mIDH1 inhibitor	TrxR1 substrate	Giardia killer	IL-2 act	TrxR1 inh
O=C(Nc1ccc2nc(-c3ccco3)c(-c3ccco3)nc2c1)NC1CC1	77.0%	3.9%	0.9%	-13.9	-0.2	4.47µM*
O=C(Cc1ccccc1)NCCC1=CCCCC1	54.0%	-9.7%	6.2%	4.7	-4.5	14.2%
N#Cc1c(Cl)nc(N/N=C/c2ccccc2)c(Cl)c1Cl	-9.3%	-2.0%	3.5%	-14.6	0.7	3.4%
COc1ccc(-c2ccc(S(=O)(=O)n3nc(OC(=O)c4cccs4)cc3N)cc2)cc1	0.0%	-14.3%	-7.4%	-4.2	-1.2	8.6%
CCn1c(Cl)c(C=O)s/c1=N\S(=O)(=O)c1ccccc1	-100.3%	-11.9%	-4.1%	14.1	-1.3	1.41µM*
C#CC(C)(C)NC(=O)c1ccc(-c2ccccc2F)cc1	12.6µM*	10.8%	15.4%[57.1 µM]	15.5	-2.5	29.8%[57.1 µM]
Cc1ccccc1NC(=O)C1Cc2ccccc2CN1C(=O)c1ccco1 (stereo not given)	0.0%	9.5%	4.7%	-2.6	-1.2	?
O=C(CN(CCc1c[nH]c2ccccc12)S(=O)(=O)c1ccccc1)N1CCCCCC1	-27.8%	.	4.1%	.	.	29.3%
O=c1c(C(c2ccccc2)c2c(O)nc3n(c2=O)CCCS3)c(O)nc2n1CCCS2	-1.2%	5.2%	3.1%	-15.2	-1.1	?
Clc1ccccc1CONc1ncnc2nonc12	10µM*	3.5%	-6.6%	17.6	-0.6	22.0%
Cc1cccc(NC(=O)c2ccc3nccnc3c2)n1	12.6µM*	-12.6%	-6.7%	5.1	5.3	-2.5%
Cc1cc(C)c(S(=O)(=O)/N=C2\C=CC(=O)C(Cl)=C2)c(C)c1	11.1%	4.6%	5.4%	-13.3	-1.9	17.8µM*
CSc1ccc(-c2nnn(Cc3ccc(C)cc3)n2)cc1	10µM*	-1.2%	6.6%	-16.9	-0.6	13.6%
c1ccc(CCNc2nc(-c3ccccn3)cs2)cc1	?	-8.4%	7.6%	3.5	-0.2	20.0%
CCSC1(SCC)N=C(N)C2(C#N)C(c3ccc(OC)c(OC)c3OC)C12C#N (stereo not given)	-30.5%	-1.1%	-10.6%	-7.3	-0.1	44.7µM*
CCc1ccc(NC(=O)Nc2ccc3c(c2)CCC3)cc1	3.55µM*	15.6%	-2.5%	-0.2	-1.5	19.6%
COc1ccc(C)cc1NC(=O)Cn1c(=O)oc2cc(S(=O)(=O)N3CCCCC3)ccc21	0.0%	-9.2%	-1.0%	.	.	12.4%
Cc1cc(C)c2nc(NC(=O)c3ccc([N+](=O)[O-])o3)sc2c1	-1.9%	3.5%	3.0%[57.1 µM]	-90.4*	2.3	11.3%[57.1 µM]
Cc1ccccc1-c1nc(CS(=O)(=O)CC(=O)NCCCN2CCOCC2)c(C)o1	-2.8%	10.7%	-1.2%	20.4	-0.3	8.6%
Cc1ccc(N2C(=O)C3C4C=CC(CNC(=S)Nc5cccc(Cl)c5)(O4)C3C2=O)cc1 (stereo not given)	-41.1%	4.0%	-14.2%	1.0	-4.2	7.94µM*
Brc1cccc(C2Nc3cccc4cccc(c34)N2)c1	-41.4%	-9.0%	1.0%	-9.5	-1.3	56.2µM*
COc1ccccc1-c1c(C)nn2c(C(F)(F)F)cc(-c3ccccc3)nc12	.	14.0%	2.4%	.	.	27.3%
COc1ccc(CNC(=O)Nc2cccc(C)c2)cc1	3.16µM*	1.8%	-4.0%	-13.1	-2.6	-5.6%
Clc1cccc(Cl)c1C1Nc2cccc3cccc(c23)N1	-45.2%	0.0%	-7.1%	42.7	1.2	-4.0%
O=c1c(-c2ccc(O)cc2)coc2cc(OC3OC(CO)C(O)C(O)C3O)cc(O)c12 (stereo not given)	8.91µM*	7.3%	7.2%	2.4	2.6	17.1%
CC(=O)c1ccc(Nc2cc(C)nc3ccccc23)cc1	-13.9%	-8.2%	-0.5%	8.9	0.6	5.4%
Cc1ccc(-c2nnc(NC(=O)c3ccco3)s2)cc1	2.24µM*	1.8%	8.7%	-12.5	0.0	19.1%
COc1cc(OC)c(N(C)C(=O)Cn2ncc3c([nH]c4ccccc43)c2=O)cc1Cl	.	-12.1%	-1.7%	.	.	23.6%
CSc1ccccc1OCc1cc(C(=O)N2CCN(c3ccccc3)CC2C)no1 (stereo not given)	12.6µM*	4.3%	1.3%	-7.1	-3.9	5.1%
C=C1C(=O)O[C@@H]2[C@H]3O[C@]3(C)CCC=C(C)CC[C@@H]12	.	.	17.9%[57.1 µM]	.	.	16.8µM*!

Source: PubChem
